A selection: hits, their analogues and other compounds. The true share with any hit is near 0.67%.
BH1578 lux ind = induces V. cholerae light production without autoinducers; V. cholerae BH1578 lux reporter, luminescence, 6 h; activation, % at 18.7 µM; 350,000 compounds, 0.16% hits; AID 588436; in the data active means activation mostly above about 9.7%, no sharp cut-off
TcdB inh = inhibitors of Clostridioides difficile toxin B glycohydrolase. inhibition, % at 9.99 µM. P18177. 350,000 compounds, 0.24% hits. AID 652162. TcdB glycohydrolase enzymatic assay, plate reader; in the data active means inhibition above about 10%
Sa RN4220 lethal = S. aureus RN4220 growth inhibition. OD600, 16 h. inhibition, % (no concentration beside the values). 330,000 compounds, 0.33% hits. AID 1259311; in the data active means inhibition above about 85%
ugtP null kill = compounds lethal to S. aureus RN4220 ugtP deletion mutant; OD600 growth, 16 h; growth inhibition, % (concentration not given with the values); 330,000 compounds, 0.54% hits; AID 1259309; in the data active means growth inhibition above about 68%
Numbers stand for hits.

Screening Oc1ccc(C=NNc2ccnc3cc(Cl)ccc23)c(O)c1 returned Sa RN4220 lethal inactive and ugtP null kill inactive.
`COc1ccc(C2C=CCN(S(=O)(=O)c3ccc(C)cc3)CC(=O)N2Cc2ccc(F)cc2)cc1` (stereo not given) gave Sa RN4220 lethal inactive and ugtP null kill inactive.
`CCc1ccc(C=NNC(=O)c2c[nH]c3ccccc23)s1` gave Sa RN4220 lethal inactive and ugtP null kill inactive.
For O=C1N=c2ccccc2=C1c1c(O)n(-c2cccc(F)c2)[nH]c1=O the results were BH1578 lux ind inactive, TcdB inh inactive, Sa RN4220 lethal inactive and ugtP null kill inactive.
For CC(C)(Oc1ccc(Cl)cc1)C(=O)NC1CC1 the results were BH1578 lux ind inactive, TcdB inh 11, Sa RN4220 lethal inactive and ugtP null kill inactive.
For CC1C2C[C@@]34COC(=O)C3=CC=CC4[C@@]13CC(c1ccoc1)OC3O2 (stereo not given in full) the results were Sa RN4220 lethal inactive and ugtP null kill inactive.
Screening CC(/C=C/c1ccccc1)=NNC(=O)c1ccc(Br)cc1 returned Sa RN4220 lethal inactive and ugtP null kill inactive.
NC(=O)Cn1cc(C=NNS(=O)(=O)c2ccccc2)c2ccccc21 was read as Sa RN4220 lethal inactive and ugtP null kill inactive.
`Cc1ccccc1-n1ncc2c1CC(C)(C)CC2NC(=O)CCC1=NNC(=O)CC1` (stereo not given) gave BH1578 lux ind inactive, TcdB inh inactive, Sa RN4220 lethal inactive and ugtP null kill inactive.
O=[N+]([O-])c1ccc2[nH]cc(S(=O)(=O)N3CCN(c4cccc(Cl)c4)CC3)c2c1 was read as BH1578 lux ind inactive, TcdB inh inactive, Sa RN4220 lethal 100 and ugtP null kill 90.
`COc1cccc(C(=O)NC2C(=O)N3C(C(=O)O)=C(COC(C)=O)CSC23)c1` (stereo not given) gave BH1578 lux ind inactive and TcdB inh inactive.
`Cc1ccc(NC(=O)c2ccccc2)cc1` gave BH1578 lux ind inactive, Sa RN4220 lethal inactive and ugtP null kill inactive.
Screening O=c1c2ccccc2nc(/C=C/c2ccccc2F)n1-c1ccccc1O returned BH1578 lux ind inactive, TcdB inh inactive, Sa RN4220 lethal 98 and ugtP null kill 99.
Cc1cc(C(=O)NCc2cc(C(=O)O)oc2C)c(C)o1 was read as BH1578 lux ind 16.7, Sa RN4220 lethal inactive and ugtP null kill inactive.
CCCCC1CNC(=S)N1CC1CCCCC1 (stereo not given) was read as Sa RN4220 lethal inactive and ugtP null kill inactive.
CC(C)C(Nc1nc(-c2ccccc2)nc2c1oc1ccccc12)C(=O)O (stereo not given) was read as Sa RN4220 lethal inactive and ugtP null kill inactive.
`O=C(CCl)c1ccc2c(c1)CCN2C(=O)C1CCCCC1` gave BH1578 lux ind inactive, TcdB inh inactive, Sa RN4220 lethal 98.2 and ugtP null kill 99.1.
`Cn1c(S(=O)(=O)c2ccc([N+](=O)[O-])cc2)nc(Br)c1Br` gave BH1578 lux ind inactive, TcdB inh inactive, Sa RN4220 lethal 98 and ugtP null kill 95.
CCOc1cc(/C=N/n2cnnc2)ccc1O was read as BH1578 lux ind inactive and TcdB inh 16.5.
`O=[N+]([O-])c1cc(CN2CCN(c3cccc(C(F)(F)F)c3)CC2)c2cccnc2c1O` gave TcdB inh inactive, Sa RN4220 lethal inactive and ugtP null kill 86.4.
Screening CNCCCNC(=O)c1ccc(C=NO)nc1 returned Sa RN4220 lethal inactive and ugtP null kill inactive.
For COc1cccc(Oc2ccc3nnc(C(F)(F)F)n3n2)c1 the results were BH1578 lux ind inactive, TcdB inh 11, Sa RN4220 lethal inactive and ugtP null kill inactive.
For O=C1C=C(c2cccc(OCc3ccccc3)c2)CC(c2ccc3c(c2)OCO3)C1 (stereo not given) the results were Sa RN4220 lethal inactive and ugtP null kill inactive.
`COc1ccccc1-c1cn[nH]c1-c1ccc(O)cc1O` gave BH1578 lux ind inactive, TcdB inh 13.6, Sa RN4220 lethal inactive and ugtP null kill inactive.
CN(C)c1ccc(C(=S)NC2CCCCC2)cc1 was read as BH1578 lux ind inactive, TcdB inh inactive, Sa RN4220 lethal inactive and ugtP null kill inactive.
`COc1ccc(OC2C=CC(c3ccccc3)OC2COC(=O)CCC(C)=NOC(C)c2cn(C3COCC3O)nn2)cc1` (stereo not given) gave Sa RN4220 lethal inactive and ugtP null kill inactive.
Screening Cc1cc(CN(C)C)c(O)c(C2(C)CCCCC2)c1 returned BH1578 lux ind inactive, Sa RN4220 lethal inactive and ugtP null kill inactive.
`Cc1[nH]n(C2=NCCS2)c(=O)c1N=Nc1cccc(C(F)(F)F)c1` gave BH1578 lux ind inactive, TcdB inh inactive, Sa RN4220 lethal 99 and ugtP null kill 99.
Screening COC(=O)C1=C(c2cccc(C#N)c2)CC2CCC1N2C(=O)NCCOc1ccc(OC)cc1 (stereo not given) returned Sa RN4220 lethal inactive and ugtP null kill inactive.
O=C(NN=Cc1ccc([N+](=O)[O-])s1)c1cncc(Br)c1 was read as Sa RN4220 lethal inactive and ugtP null kill 99.1.
Screening O=[N+]([O-])c1ccccc1NN=Cc1ccccc1F returned Sa RN4220 lethal inactive and ugtP null kill inactive.
`COc1ccc(Oc2cn[nH]c2-c2ccc(O)cc2O)cc1` gave BH1578 lux ind inactive, Sa RN4220 lethal inactive and ugtP null kill inactive.
For CN1CCN(N=Cc2ccc(Cl)c(Cl)c2)CC1 the results were Sa RN4220 lethal inactive and ugtP null kill inactive.
`COc1ccc2nc(SCC(=O)O)nc(C)c2c1` gave BH1578 lux ind 15.4, Sa RN4220 lethal inactive and ugtP null kill inactive.
For COc1ccccc1-c1sc2ccccc2c1-c1ccc(O)cc1 the results were BH1578 lux ind inactive, TcdB inh inactive, Sa RN4220 lethal inactive and ugtP null kill 93.3.
Screening O=C(NN=Cc1ccc([N+](=O)[O-])o1)c1ccccc1NS(=O)(=O)c1cccs1 returned Sa RN4220 lethal 100.0 and ugtP null kill 100.0.
`Cc1cc(O)c2c(c1O)C(=O)[C@]13C(=C2O)C(=O)[C@@H]2[C@@H](O)[C@H]1[C@@H]1[C@H](O)[C@H]3C(=O)C3=C(O)c4c(O)cc(C)c(O)c4C(=O)[C@]312` gave BH1578 lux ind inactive, Sa RN4220 lethal 98.9 and ugtP null kill 98.8.
Screening O=C(Nc1ccc(Cl)c(Cl)c1)c1cccc(S(=O)(=O)NCc2cccnc2)c1 returned BH1578 lux ind inactive, Sa RN4220 lethal 100 and ugtP null kill inactive.
`COc1cc(NS(=O)(=O)c2cc3c(cc2C)NC(=O)CO3)cc(OC)c1` gave BH1578 lux ind inactive, TcdB inh inactive, Sa RN4220 lethal inactive and ugtP null kill inactive.
CCOC(=O)C1CCN(C(=O)c2cccc(Cl)c2)CC1 was read as BH1578 lux ind inactive, Sa RN4220 lethal inactive and ugtP null kill inactive.
For Cc1cc(NC(=O)CSC2=Nc3ccccc3C3=NC(Cc4ccccc4)C(=O)N23)n[nH]1 (stereo not given) the results were BH1578 lux ind 25.8, Sa RN4220 lethal inactive and ugtP null kill inactive.
C=C[C@]12CC[C@H](OC(C)=O)CC1=CCC1C2CC[C@@]2(C)C1CCC21OCCO1 (stereo not given in full) was read as BH1578 lux ind inactive, TcdB inh inactive, Sa RN4220 lethal inactive and ugtP null kill 92.

High-throughput results from PubChem BioAssay.
